AmpC detergent: AmpC beta-lactamase inhibition with detergent present | Potency, µM (doses to about 114 µM), usual class: inhibitors | hit rate 0.041% among 370,000 | AID 485294 | AmpC hydrolysis of nitrocefin, absorbance 480 nm, 0.01% Triton; note: nearly all actives have a fitted effect of over 25% in size
Target sequence (P00811 whole entry, looked up): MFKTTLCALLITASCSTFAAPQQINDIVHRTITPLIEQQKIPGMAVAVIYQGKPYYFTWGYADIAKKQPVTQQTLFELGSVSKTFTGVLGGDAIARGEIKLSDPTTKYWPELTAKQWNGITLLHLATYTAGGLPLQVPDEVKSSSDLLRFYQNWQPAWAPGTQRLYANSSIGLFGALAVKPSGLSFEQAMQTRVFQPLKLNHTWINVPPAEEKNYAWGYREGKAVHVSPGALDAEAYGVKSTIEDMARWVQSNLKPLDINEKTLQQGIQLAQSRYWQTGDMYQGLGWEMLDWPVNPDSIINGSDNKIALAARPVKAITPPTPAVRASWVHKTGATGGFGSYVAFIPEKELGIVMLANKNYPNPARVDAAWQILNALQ
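AmpC (5.3 nM in the dispensed reagent) in 20 mM phosphate pH 7.0 with 0.01% (detergent screen) or 0.0001% Triton X-100 was preincubated with compounds for 15 min at room temperature. Nitrocefin was then added from an 800 uM solution, and hydrolysis was followed at 480 nm.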
Giardia FBPA inh: blocks Giardia fructose-bisphosphate aldolase activity; purified Giardia FBPA; Potency, µM (highest dose often 59.6 µM), usual class: inhibitors; hit rate 0.71% among 290,000; note: nearly all actives have a fitted effect of over 55% in size
Target sequence (A8B2U2 whole entry, looked up): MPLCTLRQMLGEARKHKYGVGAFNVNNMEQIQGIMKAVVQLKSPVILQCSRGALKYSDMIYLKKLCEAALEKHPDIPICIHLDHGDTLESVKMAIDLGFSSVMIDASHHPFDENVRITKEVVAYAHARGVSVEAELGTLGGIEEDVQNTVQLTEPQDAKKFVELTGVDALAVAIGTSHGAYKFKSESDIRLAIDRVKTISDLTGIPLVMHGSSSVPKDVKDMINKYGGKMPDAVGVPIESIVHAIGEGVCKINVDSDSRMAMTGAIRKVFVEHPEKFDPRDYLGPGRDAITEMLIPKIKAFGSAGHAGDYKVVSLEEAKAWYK
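40 nM FBPA preincubated 10 min at RT with compound (up to 57.5 uM final), then substrate plus GAPDH/TPI/NAD/arsenate coupling and diaphorase/resazurin added. Fluorescence read after 20 min at RT, 525/598 nm.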
AMA1 RON2 block: disrupts binding of P. falciparum AMA1 to RON2; AlphaScreen AMA1-biotinylated RON2 peptide binding; Potency, µM (titrated, usually from 58.2 µM), most hits filed as inhibitors; hit rate 0.2% among 360,000; note: nearly all actives have a fitted effect of over 45% in size
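AMA1 (3D7) with his tag at 25 nM final met compounds first, then biotinylated RON2 peptide at 25 nM; detection used donor plus acceptor beads, 10 µg/mL apiece, read by AlphaScreen after 30 min at room temperature.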
LmPK inhibitor: LmPK (Leishmania mexicana) enzyme inhibition; Q27686; purified LmPK, Kinase-Glo ATP luminescence, 1 h; Potency, µM (series often up to 57.5 µM), usual class: inhibitors; hit rate 0.37% among 290,000
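0.1 nM LmPK, 0.5 mM PEP, 0.1 mM ADP; 50 mM imidazole pH 7.2, 7 mM MgCl2, 50 mM KCl; 1 h RT. Kinase-Glo luminescence readout, normalized to no-enzyme (full inhibition) and uninhibited wells.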
AmpC no deterg: blocks E. coli AmpC beta-lactamase in detergent-free assay; P00811; AmpC nitrocefin hydrolysis, absorbance 480 nm, 0.0001% Triton; Potency, µM (titrated, usually from 57.1 µM), usual class: inhibitors; hit rate 0.52% among 330,000; note: nearly all actives have a fitted effect of over 20% in size
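AmpC (5.3 nM in the dispensed reagent) in 20 mM phosphate pH 7.0 with 0.01% (detergent screen) or 0.0001% Triton X-100 was preincubated with compounds for 15 min at room temperature. Nitrocefin was then added from an 800 uM solution, and hydrolysis was followed at 480 nm.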
A number is an active result; [ ] = another dose, or the depositor's remark. Shown are actives, neighbours in structure and some others; about 1.3% of the full set was active somewhere. Calls come from the whole dose curve; as a rule, active = well fitted curve in the direction sought with a large enough effect; inconclusive = small, poorly fitted or top-dose-only effect, or another doubt; inactive = no such curve, though single readings can be large; an effect the other way counts as inactive or inconclusive.

`O=C(COc1ccccc1Cl)NCC1(N2CCOCC2)CCCCC1` gave AmpC detergent inactive.
Cn1c(=O)c2cc(NC(=O)NCc3ccccc3)ccc2n1C/C=C/c1ccccc1 was read as AMA1 RON2 block inactive.
COc1ccc(NC(=O)c2noc3c2CCC3)cc1 was read as AmpC detergent inactive, Giardia FBPA inh inactive, AMA1 RON2 block inactive, LmPK inhibitor 16µM and AmpC no deterg inactive.
CN1CCN(c2ncc3nc(-c4ccccc4)c(=O)n(-c4ccccc4)c3n2)CC1 was read as Giardia FBPA inh inactive.
O=C1CCn2c1c(O)c1ccccc1c2=O was read as AMA1 RON2 block inactive.
For O=C1NC(=Nc2ccc(O)cc2)S/C1=C\C=C\c1ccco1 the results were AmpC detergent inactive, Giardia FBPA inh inactive, AMA1 RON2 block inactive, LmPK inhibitor inactive and AmpC no deterg 17.8µM.
For O=C(Nc1ccc(S(=O)(=O)Nc2nccs2)cc1)c1nn(-c2ccc(F)cc2)ccc1=O the results were AmpC detergent inactive, Giardia FBPA inh inactive, AMA1 RON2 block inactive, LmPK inhibitor inactive and AmpC no deterg 10µM.
For Cc1cc2c(=O)n(Cc3ccco3)c(SCC(=O)c3ccc(Cl)s3)nc2s1 the results were AmpC detergent inactive, Giardia FBPA inh inactive, AMA1 RON2 block inactive, LmPK inhibitor inactive and AmpC no deterg 28µM.
Cc1cc(C(=O)OCC(=O)N2CCc3ccccc32)ccc1[N+](=O)[O-] was read as AmpC detergent inactive, AMA1 RON2 block inactive and AmpC no deterg inactive.
`N=C(N)c1ccc(N=Nc2c(O)ccc3c2[nH]c2ccccc23)cc1` gave AMA1 RON2 block 25.1µM.
Screening CCc1ccc(NC(=S)Nn2cnnc2)cc1 returned AmpC detergent inactive, Giardia FBPA inh inactive, AMA1 RON2 block inactive, LmPK inhibitor inactive and AmpC no deterg inactive.
`Cc1cc(C)cc(NC(=O)c2ccc3oc(=O)c(S(=O)(=O)c4ccc(F)cc4)cc3c2)c1` gave AmpC detergent inactive.
For O=C(N/N=C/c1ccc(Br)s1)c1c[nH]c2ccccc12 the results were AmpC detergent inactive, Giardia FBPA inh inactive, AMA1 RON2 block inactive, LmPK inhibitor inactive and AmpC no deterg 25.1µM.
COc1ccc(/C=C/C(=O)c2ccc(O)cc2)cc1COc1ccc(F)cc1 was read as AmpC detergent inactive, Giardia FBPA inh inactive, AMA1 RON2 block inactive, LmPK inhibitor inactive and AmpC no deterg 11µM.
`S=c1[nH]cc(-c2ccccc2)n1-c1ccccc1` gave AmpC detergent inactive, Giardia FBPA inh inactive, AMA1 RON2 block inactive, LmPK inhibitor 3.16µM and AmpC no deterg inactive.
CN(C)c1ccc(N=Nc2ccc(C(=O)O)cc2)cc1 was read as AmpC detergent inactive, Giardia FBPA inh inconclusive, AMA1 RON2 block inactive, LmPK inhibitor inactive and AmpC no deterg inactive.
`CCOC(=O)C1=C(C)NC(=S)NC1c1ccc(OC(=O)c2ccco2)cc1` (configuration not stated) gave AmpC detergent inactive, Giardia FBPA inh inactive, AMA1 RON2 block inactive, LmPK inhibitor inactive and AmpC no deterg inactive.
For O=C(CN1CCN(C(=O)C2CCN(C(=O)/C=C/c3ccccc3)CC2)CC1)Nc1ccc(F)cc1 the results were AMA1 RON2 block inactive[11.6 µM].
O=C(N/N=C/c1ccc2c(c1)OCO2)c1ccccn1 was read as AmpC detergent inactive, Giardia FBPA inh inactive, AMA1 RON2 block inactive, LmPK inhibitor 11.2µM and AmpC no deterg inactive.
CCC(=O)N1CCc2cc(Br)cc(S(=O)(=O)CCC(=O)N3CCN(c4cccc(C(F)(F)F)c4)CC3)c21 was read as AmpC detergent inactive.
For CC1CCc2nc3ncn(Cc4ccccc4F)c(=O)c3cc2C1 (configuration not stated) the results were AmpC detergent inactive.
`NS(=O)(=O)c1ccc(N=Nc2ccc(O)c3ncccc23)cc1` gave AmpC detergent inactive, Giardia FBPA inh inconclusive, AMA1 RON2 block inactive, LmPK inhibitor inactive and AmpC no deterg inconclusive.
`CC(=O)NCC1(c2ccccc2)CCN(CCCC(=O)c2ccc(F)cc2)CC1` gave AMA1 RON2 block inactive.
Screening COC(=O)C1=C(C)N(Cc2ccc(C)cc2)C(=O)/C1=C\c1cc(OC)c(OC)c(OC)c1 returned AmpC detergent inactive, Giardia FBPA inh inactive, AMA1 RON2 block 35µM, LmPK inhibitor inactive and AmpC no deterg inactive.
For COc1ccc([C@H]2C[C@@H](O)[C@H](n3cc(COC(=O)c4ccccc4)nn3)CN2CC2CCCCC2)cc1 the results were AMA1 RON2 block inactive.
COc1cccc(C(=O)Oc2ccc(/C=N/Nc3ccc(C(=O)O)cc3)cc2OC)c1 was read as AmpC detergent inactive, Giardia FBPA inh inactive, AMA1 RON2 block inactive, LmPK inhibitor inactive and AmpC no deterg inactive.
`S=c1[nH]nc(-c2ccc3ccccc3n2)n1-c1ccc2ncccc2c1` gave AmpC detergent inactive, Giardia FBPA inh inactive, AMA1 RON2 block inactive, LmPK inhibitor 14µM and AmpC no deterg inactive.
`Cn1c(N)c(C(=O)COC(=O)C2Cc3ccccc3CN2S(C)(=O)=O)c(=O)n(C)c1=O` (configuration not stated) gave AMA1 RON2 block inactive.
`O=C1C2C3C=CC(CO)(O3)C2C(=O)N1c1ccccc1-c1ccccc1` (configuration not stated) gave AmpC detergent inconclusive, Giardia FBPA inh inactive, AMA1 RON2 block inactive, LmPK inhibitor 18µM and AmpC no deterg inactive.
Screening CCOC(=O)N1CCN(c2ncnc3c2cnn3-c2ccc(Cl)cc2)CC1 returned AmpC detergent inactive, Giardia FBPA inh inactive, LmPK inhibitor inactive and AmpC no deterg 6.3µM.
Screening COc1cc(NS(=O)(=O)c2cccc([N+](=O)[O-])c2)c2ncccc2c1 returned Giardia FBPA inh 16µM.
CCn1c(=O)n(CC)c2cc(N3CCCCC3)c(NC(=O)Nc3cc(Cl)ccc3OC)cc21 was read as AmpC detergent inactive.
`COc1ccc(NC(=O)NC(C)c2ccc3c(c2)OCO3)cc1OC` (configuration not stated) gave AmpC detergent inconclusive, Giardia FBPA inh inactive, AMA1 RON2 block inactive, LmPK inhibitor inactive and AmpC no deterg inactive.
Screening Cn1cccc1/C=N/n1c(-c2ccccc2)n[nH]c1=S returned AmpC detergent inactive, Giardia FBPA inh inactive, AMA1 RON2 block inactive, LmPK inhibitor 7.9µM and AmpC no deterg inactive.
O=C(CC1S/C(=N/N=C/c2c[nH]c3ccccc23)NC1=O)Nc1ccccc1 (configuration not stated) was read as AmpC detergent inactive, Giardia FBPA inh inactive, AMA1 RON2 block inactive, LmPK inhibitor inactive and AmpC no deterg 25µM.
CN1CCN(CCCN2c3ccccc3Sc3ccccc32)CC1 was read as Giardia FBPA inh inactive.
`COC(=O)CCC(=O)OC1(C)C(=O)C2=CN(CC(C)C)C(c3ccc(OC)cc3)=CC2=C(Br)C1=O` (configuration not stated) gave AmpC detergent inactive, Giardia FBPA inh 1µM, LmPK inhibitor inactive[11.5 µM] and AmpC no deterg inactive.

Screening data deposited in PubChem by National Center for Advancing Translational Sciences (NCATS).
